Measurements taken from PubChem BioAssay AID463173 (ICCB-Longwood Screening Facility, Harvard Medical School, 2010).
About 4,300 (8.3%) of roughly 52,000 compounds were called active. The entries come from a sample that favours actives as a whole. A number with no mark means an inactive call. No stated cut-off is given here; in the data, active means survival mostly below about 52% (no sharp cut-off); inactive means mostly above about 56%.

Tested on: DeltatarO mutant
Assay: growth inhibition of S. aureus wild type versus tarO mutant, primary screen, teichoic acid synthesis inhibitors, RN4220, OD600 (AID 463173)
Conditions: OD600, 18 h, hits give low values, screened at 18.75 µg/mL (by protocol)

SMILES	survival
COc1ccc(N(C(=O)Cn2nnc3ccccc32)C(C(=O)NCC2CCCO2)c2sccc2C)cc1 (stereo not drawn)	94%
CC(=O)c1ccc(N2CCN(S(=O)(=O)c3ccc(-c4cc(C(F)(F)F)on4)s3)CC2)cc1	96%
CCOc1ccc2nc(Cl)c(C3CC(c4ccc(C)cc4)=NN3C(=O)CCC(=O)O)cc2c1 (stereo not drawn)	50%
Cc1ccc(Cl)cc1NC(=O)c1oc2ccc(S(=O)(=O)N3CCCCC3)cc2c1C	74%
CCOC(=O)c1c(NC(=O)c2ccccc2C)sc2c1CCCC2	12% (active)
Cc1ccc(C)c(N2CCN(C(=O)c3cc4c(=O)n(Cc5cccnc5)ccc4nc3C)CC2)c1	46% (active)
COc1ccc(C2C=C(c3ccccc3)Nc3nc(NC(=O)/C=C/c4ccc(Cl)cc4)nn32)cc1 (stereo not drawn)	53%
CCCN1CC=C2C(C#N)=C(N)C(C#N)(C#N)C(c3cccc(OC)c3)C2C1 (stereo not drawn)	95%
CCc1ccc(CNC(=O)c2ccc3nc(C(C)C)oc3c2)cc1	82%
CC(C)(C)c1ccc(OCc2nc3ccccc3n2CCOc2ccccc2)cc1	10% (active)
CC(=O)Nc1ccc(NC(=O)C(Cc2ccccc2)N2Cc3ccccc3C2=O)cc1 (stereo not drawn)	82%
Cc1ccc(-c2cn3c(n2)sc2cc(C(=O)NC4CCCCC4)ccc23)cc1	68%
O=C(NCc1noc2ccccc12)N1CCN(c2ccccc2)CC1	44%
N#Cc1ccccc1Cn1c(=O)n(Cc2ccc(C(=O)NC3CCN(Cc4ccccc4)CC3)cc2)c(=O)c2ccccc21	90%
CCOCCc1nn2c(=O)cc(COC(=O)c3ccc(NC(=O)C4CCCCC4)cc3)nc2s1	70%
COc1cc(OC)c(OC)cc1CN1CCc2nc(N3CCN(C)CC3)ncc2C1	84%
O=C(CSc1nnc(-c2ccccc2F)o1)Nc1cccc(C(F)(F)F)c1	54%
Cc1ccc(-n2ncc3c(N(CC(C)C)CC(C)C)ncnc32)c(C)c1	78%
CCc1ccc(C2CC(=O)c3c([nH]c(C(=O)OCC4CCCCC4)c3C)C2)cc1 (stereo not drawn)	89%
CCC(C)NC(=O)Cn1c(=O)n(Cc2ccc(C(=O)NCc3ccccc3OC)cc2)c(=O)c2ccccc21 (stereo not drawn)	84%
COc1ccc(N(Cc2ccccc2)C(=O)c2nc(SC)ncc2Cl)cc1	99%
Cc1cccc(C(=O)Nc2c(-c3ccccc3)nc3cc(C)ccn23)c1	27% (active)
N#C/C(=C\c1ccc(-c2ccc(F)cc2F)o1)c1nc2ccccc2[nH]1	22% (active)
Cc1ccc(C)c(N2CCN(C(=O)c3c(C)oc4nc(C)nc(N5CCOCC5)c34)CC2)c1	115%

SMILES	survival
Cc1ccccc1NC(=O)Nc1cccs1	94%
COc1ccc(CNC(=O)c2ccc3nc(CCc4ccccc4)oc3c2)cc1OC	79%
COc1ccccc1N1CCN(C(=O)c2ccc3c(c2)N(Cc2cc(C)ccc2C)C(=O)c2ccccc2S3(=O)=O)CC1	74%
COc1ccc(OC)c(NC(=O)CSC2=Nc3ccccc3C3=NC(CC(=O)NCc4ccc5c(c4)OCO5)C(=O)N23)c1 (stereo not drawn)	80%
O=C(Nc1sc2c(c1C(=O)c1ccccc1)CCCC2)c1ccco1	73%
CC1CCc2c(sc(NC(=O)Cc3ccccc3)c2C(=O)Nc2ccc(Cl)cc2)C1 (stereo not drawn)	57%
CCN1CCN(CCCNC(=O)c2cc3c(s2)-c2c(C)cccc2OC3)CC1	102%
Cc1ccc2oc(-c3ccc(C)c(NC(=O)/C=C/c4ccco4)c3)nc2c1	58%
CC(Oc1ccc(F)cc1)C(=O)N1CCC(c2nc3ccccc3s2)CC1 (stereo not drawn)	58%
COc1ccc(N2C(=O)CC(N3CCCCC3C)C2=O)cc1 (stereo not drawn)	106%
Cc1ccc2c(c1)NC(=O)c1cccnc1O2	94%
Cc1ccc2c(c1)c1c(c(=O)n(-c3ccccc3C)c(=O)n1Cc1ccccc1F)n2C	73%
CCN(CC)S(=O)(=O)c1ccc2c(c1)N(CC(=O)NCCc1ccccc1)C(=O)CO2	76%
CC(NCc1ccc2c(c1)n(C)c(=O)n2C)c1ccccc1 (stereo not drawn)	94%
Cc1ccc(NC(=O)c2nc(S(=O)(=O)Cc3cccc(C)c3)ncc2Cl)cc1	-3% (active)
Cc1onc(-c2ccccc2Cl)c1C(=O)NC(C(=O)O)C(C)C (stereo not drawn)	86%
Cc1cccn2c(=O)c3cc(C(=O)NCc4ccccc4Cl)sc3nc12	62%
Cc1ccc2cccc(NC(=O)c3cccc4c(Br)cccc34)c2n1	134%
COc1cccc(CNC(=O)c2ccc3c(c2)nc2n3CCC(C)C2)c1 (stereo not drawn)	72%
CCOc1ccc(CCNC(=O)c2cnc3c(-c4ccc(F)cc4)c(C)nn3c2C)cc1OCC	134%
CCCNC(=O)c1ccc(-n2c(-c3ccccc3)cc3c2CCCCC3)cc1	103%
CCOc1ccc(-c2cc3nc(C4CCN(C(=O)OC(C)(C)C)CC4)c(C(=O)Nc4cccc(C(F)(F)F)c4)cn3n2)cc1	79%
O=C(NCc1ccc2c(c1)CCN2C(=O)c1ccc(F)cc1)c1cc2ccccc2[nH]1	97%
COc1cc(C2C(C(=O)Nc3ccc(Cl)cc3)=C(C)Nc3nc(SC)nn32)cc(OC)c1OC (stereo not drawn)	64%

SMILES	survival
COc1ccc(-c2nc3nc(C)cc(N4CCN(c5cccc(C(F)(F)F)c5)CC4)n3n2)cc1	45%
COc1cccc(N2CC(NC(=O)c3ccc(S(=O)(=O)N4CCCCC4)cc3)CC2=O)c1 (stereo not drawn)	92%
CC1=C(C(=O)OC2CCCCCC2)C(c2cccc(F)c2F)CC(=O)N1 (stereo not drawn)	128%
Cc1[nH]c2ccccc2c1C(c1ccccc1)c1ccc(Cl)s1 (stereo not drawn)	0% (active)
CCOc1ccc(CNC(=O)c2ccc3oc(=O)n(Cc4ccccc4)c3c2)cc1	79%
Cc1ccc2cc3cc(C(=O)N4CCN(c5ccc(Cl)cc5)CC4)oc3nc2c1	85%
CCOc1ccc(CNC(=O)CCCn2c(=O)c3cccn3c3ccc(F)cc32)cc1	41% (active)
CCCOc1ccc(C2C3CN(CC)CC=C3C(C#N)=C(N)C2(C#N)C#N)cc1OC (stereo not drawn)	0% (active)
CCOc1ccc(CCNC(=O)c2cn(C)c3ccc(S(=O)(=O)N4CCOCC4)cc3c2=O)cc1OCC	56% (active)
CC(=O)N1CCc2c(sc3c2c(=O)n(CCc2ccccc2)c(=O)n3CC(=O)Nc2ccccc2F)C1	55%
Cc1cccc2c(=O)cc(CSc3ccccc3NC(=O)c3cccc(Br)c3)[nH]c12	86%
CC1CCN(S(=O)(=O)c2ccc3c(ccn3CCC(=O)NCc3ccccc3F)c2)CC1	-5% (active)
COc1ccc(NC(=O)c2nn(C)c3c2CS(=O)(=O)c2ccccc2-3)cc1Cl	56% (active)
Cc1ccc(Cn2ccnc2SCC(=O)Nc2ccc3c(c2)OCO3)cc1	92%
Cn1c(=O)cc(SCC(=O)NCCc2ccc(Cl)cc2)c2cc(Cl)ccc21	75%
COc1cc(C2C(C(=O)OCC(C)C)=C(C)N=C3SCCC(=O)N32)ccc1OCc1ccccc1 (stereo not drawn)	46% (active)
CCC(C(=O)N(C)Cc1ccccc1)n1nc(C)c2sc3ccccc3c2c1=O (stereo not drawn)	66%
Cc1cc(NC(=O)c2ccc(NC(=O)C(C)C)cc2)no1	72% (active)
COc1ccc(C)cc1NS(=O)(=O)c1ccc2c(c1)[C@H]1C=CC[C@H]1[C@@H](c1cccc(Cl)c1)N2	57%
O=C(Nc1ccc(Br)cc1F)C1CCN(c2nc3ccccc3[nH]2)CC1	102%
O=C1CCCN1c1ccc(S(=O)(=O)N2CCCCC2)cc1	93%
CC(Oc1ccccc1)C(=O)Nc1ccccc1C(=O)OCc1cc(=O)n2nc(C(C)C)sc2n1 (stereo not drawn)	83%
CCCOc1cccc(C(=O)N(Cc2ccc(C)o2)C2CCS(=O)(=O)C2)c1 (stereo not drawn)	90%
COc1ccc(NC(=O)c2sc3nc(-c4cc5cccc(OC)c5oc4=O)[nH]c(=O)c3c2C)cc1	46%

SMILES	survival
CCN1CCc2c(sc(NC(=O)CSc3ccccc3)c2-c2nc3ccccc3s2)C1	-5% (active)
CC1CCN(c2nc(-c3ccc(C(C)(C)C)cc3)nc3ccccc23)CC1	6% (active)
Cc1ccc(C)c(N2CCN(C(=O)C3CCN(S(=O)(=O)c4cn(C)cn4)CC3)CC2)c1	64%
COc1cc(NC(=O)CC2C(=O)N(c3cccc(C)c3)C(=O)N2Cc2ccco2)cc(OC)c1 (stereo not drawn)	101%
Nc1nonc1-c1nc2ccccc2n1CCn1c(-c2nonc2N)nc2ccccc21	82%
CCOC(=O)Cn1c(=O)n(CC2CCCO2)c2nc(-c3ccc(CC)cc3)nc(C(N)=O)c21 (stereo not drawn)	72%
Cc1cccc(C(c2sc3nc(-c4ccco4)nn3c2O)N2CCN(Cc3ccccc3)CC2)c1 (stereo not drawn)	94%
C=Cc1ccc(Cn2c(C(=O)OC)cc3sc(C)cc32)cc1	27% (active)
Cc1ccc2[nH]c(C)c(CCNC(=O)c3cc4cc(Br)ccc4oc3=O)c2c1	37% (active)
Cn1c(C(=O)NCc2cccc(F)c2)cc2cc(S(=O)(=O)N3CCCCC3)ccc21	81%
CN(C)c1ccc(-c2nc3cnccn3c2Nc2cccc(C(F)(F)F)c2)cc1	83%
COc1cccc(OCc2nc3ccccc3n2CCOc2ccccc2C)c1	38% (active)
Clc1ccccc1CN1CCN(Cc2ccco2)CC1	86%
COc1cccc(N2CC(NC(=O)C3CCCCC3)CC2=O)c1 (stereo not drawn)	144%
COc1ccc(NC(=O)Cn2cnc3sc(C)c(S(=O)(=O)N4CCN(c5ccccc5OC)CC4)c3c2=O)cc1OC	67%
Cc1ccc(C)c(NC(=O)c2cnn(-c3cccc(F)c3)c2C2CCN(C(=O)OC(C)(C)C)CC2)c1	122%
CCc1ccc(-n2nc3cc(C)c(NC(=O)c4ccccc4C)cc3n2)cc1	89%
Cc1ccc(C(=O)CSc2nc(-c3ccccc3)nc3c2CCCC3)cc1	36% (active)
COc1ccc(-c2noc(CSc3nnc(-c4ccncc4)n3-c3ccc(C)cc3)n2)cc1	55%
Cc1ccc(-n2nc(C(=O)N3CCCCC3)c(=O)n(C)c2=O)cc1	52% (active)
Cc1ccc(C)c(N2CCN(C(=O)CCc3nnc4n(C)c(=O)c5ccccc5n34)CC2)c1	95%
